This note sets out measurements from PubChem BioAssay (EPA / NIEHS).

The source holds several records for some structures; these can differ, active in one and inactive in another. The source made the active and inactive calls. How the source made its calls: active means hit-call score of the fitted dose curve at least 0.9, where 1 is the maximum; inactive means score below 0.9.

Sequence of Caspase-3 (Homo sapiens) (P42574 whole entry, looked up): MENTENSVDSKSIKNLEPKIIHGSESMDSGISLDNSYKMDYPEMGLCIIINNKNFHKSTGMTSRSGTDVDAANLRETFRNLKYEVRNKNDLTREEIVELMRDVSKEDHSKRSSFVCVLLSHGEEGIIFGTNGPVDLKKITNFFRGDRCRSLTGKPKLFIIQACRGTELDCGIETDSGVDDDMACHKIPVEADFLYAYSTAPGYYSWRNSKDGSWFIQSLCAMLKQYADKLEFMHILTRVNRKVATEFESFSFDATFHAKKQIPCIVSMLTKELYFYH

Read-out in the assay: Caspase-3 (Homo sapiens) (UniProt P42574)
The experiment in a line: LTEA_HepaRG_CASP3: Life Technologies and Expression Analysis (LTEA) Assay for cysteine-aspartic acid protease (CASP3) using HepaRG (AID 2283477). To be noted: mRNA level, 48 h; actives raise or lower the signal. The procedure: LTEA_HepaRG is a cell based, multiplexed-readout assay that uses HepaRG, a human liver cell line, with measurements taken at 48 hours after chemical dosing on a 96-well plate.LTEA_HepaRG_CASP3 is one of 102 assay component(s) measured in the LTEA HepaRG cell culture assay. It is a marker of Cell proliferation, survival, death.Data from the assay component LTEA_HepaRG_CASP3 was analyzed into 1 endpoint. This assay endpoint, LTEA_HepaRG_CASP3, was analyzed with bidirectional fitting relative to DMSO as the negative control and baseline of activity. Using a type of inducible reporter, measures of mRNA induction for gain or loss-of-signal activity can be used to understand regulation of transcription factor activity. To generalize the intended target to other relatable targets, this assay endpoint is annotated to the protease intended target family, where the subfamily is cysteine protease.
A total of 1060 chemcials from the ToxCast library were tested in eight-point concentration-response experiments. Cell culture and cytotoxicity assays were conducted at Thermo Fisher Scientific's Custom Services facility (Madison, WI). A single lot of human HepaRG cells (Thermo Fisher Scientific, Frederick, MD) was used for the cell culture experiments. 96-well format collagen type I coated plates of human HepaRG cells were prepared using established methods. Briefly, cryopreserved HepaRG cells were thawed, plated at a density of approximately 100,000 cells/well in HepaRG Thaw, Plate, and General Purpose media (HPRG770, Thermo Fisher Scientific), and incubated for 48 hours. 0.5% DMSO was selected as vehicle control to balance the requisite need of DMSO in HepaRG cultures to maintain differentiation (for example, baseline metabolism, proportions of hepatocytes vs. cholangiocytes), while enabling further hepatic receptor pathway activation (for example, PXR and CAR) in response to chemical exposure. 48 hours after plating, the culture medium was replaced with HepaRG Serum-Free Incudtion Media. Cells were exposed to each test chemical in duplicate and maintained in CO2 incubators for another 48 hours. Chemical plates were thawed to room temperature and 200x concentrations of treatment groups were prepared. 8-point conentration-reponse curves were made with the highest exposure at 100 uM, followed by half-log dilutions, all in 0.5% DMSO. Each test plate contained variouse controls, induction positive controls (1mM phenobarbital), cytotoxicity positive controls ([…] aflatoxin B1), vehicle controls (0.5% DMSO), and total lysis controls (0.5% DMSO). Cell morphology images were taken using an Essen IncuCyte FLR automated microscope, with six 96-well plates imaged in about 24 minutes. Images were captured and exported and JPEG files. Spent culture media was transfered to black-well plates for the LDH assay, and remaining media was sorted at -80 C for later use. Cells were treated with RLT buffer and frozen until shipped for gene expression analysis. Total RNA was isolated from the cell suspension in 75 uL of Buffer RLT (Qiagen, Germantown, MD 20874) by Quintiles/Expression Analysis (Durham, NC) using a custom isolation procedure. Total RNA from each plate well was transferred to a preamplification plate. Fluidigm's 96.96 Dynamic ArrayTM (Fluidigm, Amsterdam, the Netherlands) technology was used for gene expression analyses by quantitative reverse transcription polymerase chain reaction (qRT-PCR, performed by Quintiles/Expression Analysis, Durham, NC)89. Standard TaqManTM Assays (Applied Biosystems/ThermoFisher Scientific, Foster City, CA) were used to assess the expression of 93 genes selected based on their selectivity and sensitivity to important hepatic receptors known to be modulated by environmental chemicals; importance in human hepatocyte functionality; and hepatotoxicity. […]
`CNC(=O)/C=C(\C)OP(=O)(OC)OC`: the compound was called inactive. Regarding `N#Cc1c(Cl)c(Cl)c(Cl)c(C#N)c1Cl`, the outcome was inactive. With `Clc1ccccc1-c1nnc(-c2ccccc2Cl)nn1`, the result was inactive. As for `COc1nn(CSP(=S)(OC)OC)c(=O)s1`, the compound was classed as inactive.

In the case of `O=C(Nc1ccccc1)Nc1cnns1`, the call was inactive.

For the compound `CC(C)N(C(=O)COc1nnc(C(F)(F)F)s1)c1ccc(F)cc1`, the outcome was inactive. The same measure, in the same setting: next, `O=C1c2ccccc2C(=O)N1SC(Cl)(Cl)Cl`: “inactive”.

Turning to `CCCN(CCOc1c(Cl)cc(Cl)cc1Cl)C(=O)n1ccnc1`, the compound was called inactive. Same read-out and setting: next, `O=S1OCC2C(CO1)C1(Cl)C(Cl)=C(Cl)C2(Cl)C1(Cl)Cl` (stereo not given): “inactive”; `CC(C)(C)C(O)/C(=C\c1ccc(Cl)cc1Cl)n1cncn1` (stereo not given): “inactive”; `O=[N+]([O-])c1c(Cl)c(Cl)c(Cl)c(Cl)c1Cl`: “inactive”.

Turning to `COP(=S)(OC)Oc1ccc(SC)c(C)c1`, the call was inactive. In the case of `CC1(C)C(C=C(Cl)Cl)C1C(=O)OC(C#N)c1ccc(F)c(Oc2ccccc2)c1` (stereo not given), the call was inactive. Regarding `CCN(CC)C(=O)SCc1ccc(Cl)cc1`, the call was inactive. In general, AC50 refers to the concentration giving half of the maximal activity seen. Turning to `O=[N+]([O-])/N=C1\NCCN1Cc1ccc(Cl)nc1`, the AC50 was 26.7 µM (active).

On to `CC(C)(C)C(O)C(Oc1ccc(Cl)cc1)n1cncn1` (stereo not given), for which the result was inactive. Turning to `O=S(=O)(O)C(F)(F)C(F)(F)C(F)(F)C(F)(F)C(F)(F)C(F)(F)C(F)(F)C(F)(F)F`, the compound was called inactive and the AC50 was 22.1 µM (active).

On to `COP(=O)(OC)OC=C(Cl)Cl`, for which the call was inactive. Still for that read-out and setting: next, `O=C(NC(=O)c1c(F)cccc1F)Nc1ccc(OC(F)(F)C(F)OC(F)(F)F)c(Cl)c1` (stereo not given): “inactive”; `O=C(O)COc1ccc(Cl)cc1Cl`: “inactive”; `CC1(c2ccc(Oc3ccccc3)cc2)OC(=O)N(Nc2ccccc2)C1=O` (stereo not given): “inactive”. The same measure, in the same setting: next, `C#CCN1C(=O)COc2cc(F)c(N3C(=O)C4=C(CCCC4)C3=O)cc21`: “inactive”. Regarding `CCC(C)(C)C(=O)OC1=C(c2ccc(Cl)cc2Cl)C(=O)OC12CCCCC2`, the compound was called inactive. Still for that read-out and setting: with `CN1CSC(=S)N(C)C1` the entry was “inactive”; with `Cc1[nH]c(=O)n(C(C)(C)C)c(=O)c1Cl`, “inactive”. On the same count and under the same terms, with `N#CN` the entry was “inactive”; with `CC(C)OC(=O)Nc1cccc(Cl)c1`, “inactive”. Take `CCc1ccc(C(=O)NN(C(=O)c2cc(C)cc(C)c2)C(C)(C)C)cc1`: the result was inactive.

As to `CCOC1Oc2ccc(OS(C)(=O)=O)cc2C1(C)C` (stereo not given), the compound was called inactive. As for `CC[C@H](C)[C@H]1O[C@]2(C=C[C@@H]1C)C[C@@H]1C[C@@H](C/C=C(\C)[C@@H](O[C@H]3C[C@H](OC)[C@@H](O[C@H]4C[C@H](OC)[C@@H](O)[C@H](C)O4)[C@H](C)O3)[C@@H](C)/C=C/C=C3\CO[C@@H]4[C@H](O)C(C)=C[C@@H](C(=O)O1)[C@]34O)O2` (tested in a mixture with another compound), the call was inactive.

Turning to `ClC1C(Cl)C(Cl)C(Cl)C(Cl)C1Cl` (stereo not given), the call was inactive. With `CNC(=O)Oc1ccccc1OC(C)C`, the outcome was inactive. For the compound `Oc1ccc(Cl)cc1Cc1ccccc1`, the result was inactive. As to `COP(=S)(OC)Oc1ccc([N+](=O)[O-])cc1`, the result was inactive. As to `O=C(O)C(F)(F)C(F)(F)C(F)(F)C(F)(F)C(F)(F)C(F)(F)C(F)(F)F`, the call was inactive. Regarding `C[C@H]1[C@H](c2ccc(Cl)cc2)SC(=O)N1C(=O)NC1CCCCC1`, the compound was classed as inactive. Turning to `CCOCN(C(=O)CCl)c1c(C)cccc1CC`, the compound was classed as inactive.

Take `CCC(C)Nc1c([N+](=O)[O-])cc(C(C)(C)C)cc1[N+](=O)[O-]` (stereo not given): the compound was called inactive. In the case of `CNC(=O)CSP(=S)(OC)OC`, the outcome was inactive.
